The text below walks through data of PubChem BioAssay (NCATS).

Several values for one entry are separate records, joined by “and”; a condition that tells them apart may be missing. Equal values may be shown once. Values without a mark were called inactive. Results filed as inconclusive are left out. Activity calls are given as the source filed them. Unless noted, calls follow the shape of the dose curve; as a rule, active = well fitted curve in either direction with a large enough effect (not every such curve was filed as active); inconclusive = small, poorly fitted or top-dose-only effect, or another doubt; inactive = flat fitted curve, though single readings scatter.

A short description of test [1]: AP1 Signaling Pathway (AID 357).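 Also: ME-180 reporter cells stimulated with EGF at its EC50 level; % is scaled to controls: 0 for no effect and ±100 for the full control effect.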 Particulars: ME-180 AP-1-bla reporter, EGF-induced, beta-lactamase ratio, 5 h. The procedure, abridged: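 A ratiometric CCF4 readout (405 nm excitation; 460 and 530 nm emission) quantified AP-1-driven beta-lactamase in ME-180 cells after 5 h with compound and EC50 EGF; AC50 values were derived for activators and inhibitors.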
In test [2] the target is Cytochrome P450 1A2 (Homo sapiens) (UniProt P05177). Briefly: p450-cyp1a2 (AID 410; calls by dose curve; also: potency is read from the fitted curve at half-maximal effect;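 as to activity change, negative = inhibition: -100% = full effect of reference inhibitor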). The following applies: recombinant CYP1A2, luciferin-ME demethylation, luminescence; series mostly up to 25.6 µM. The procedure, abridged: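 Luminescent readout of luciferin formed from Luciferin-ME by human CYP1A2; data normalized against complete inhibition by 57 uM furafylline. Enzyme 20nM, substrate 100uM at Km, 100mM KPO4 buffer, 60 min reaction at room temperature.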

Test [3] can be described thus: NFAT Signaling Pathway (AID 444).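 Also: carbachol stimulus at about its EC50 of 1 µM final; % is scaled to controls: 0 for no effect and ±100 for the full control effect.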 The following applies: Jurkat NFAT-bla M1, carbachol, beta-lactamase ratio, 5 h. The method, boiled down: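 Jurkat cells with NFAT-driven β-lactamase reporter and co-expressed M1 receptor, stimulated with carbachol (final 1 uM, ~EC50), compound titration, 5 h at 37 °C. CCF4 loaded 1 h at RT; 460/530 nm ratio gave %activity and AC50.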

A short description of test [4]: Stat Signaling Pathway (AID 446).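 Also: ME-180 cervical cancer cells given 40 pM IL-6 alongside compound; SIE-controlled beta-lactamase reporter measured as 460/530 nm FRET emission ratio; % is scaled to controls: 0 for no effect and ±100 for the full control effect.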 The following applies: ME-180 SIE beta-lactamase reporter, IL-6 stimulated, 5 h. The procedure, abridged: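 ME-180 SIE-bla cells; overnight plating; cpd + IL-6 40 pM, 5 h, 37 C; LiveBLAzer 2.5 h RT; 460/530 nm emission ratio. Normalized to 300 pM IL-6 and 125 nM JAK inhibitor controls.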
In test [5] the target is Mitogen-activated protein kinase 10 (Mus musculus) (UniProt Q61831). As to the kind of experiment: JNK3 AlphaScreen Assay (AID 530).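 Also: kinase came from lysate of stimulated human HepG2 cells; signal reports phosphorylation of biotinylated GST-cJun 1-79 at Ser73 with 10 µM ATP; % is scaled to controls: 0 for no effect and ±100 for the full control effect.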 Particulars: JNK3 lysate, c-Jun phosphorylation; series mostly up to 57.1 µM. The method, boiled down:
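Pre-activated (IL-1β/TNFα) JNK3 in HepG2 lysates phosphorylates biotin-GST-cJun(1-79), 10 uM ATP; anti-phospho-cJun(Ser73) AlphaScreen read at room temperature, pH 7.6 Tris buffer. Compounds pre-incubated 15 min as titrations.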
Background: In Alpha technology, singlet oxygen from a donor bead excites a nearby acceptor bead.

In test [6] the target is Glucocorticoid receptor (Homo sapiens) (UniProt P04150). As to the kind of experiment: GR-GFP Redistribution (AID 450;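 active = compounds whose dose series gives a full or clear partial fitted curve of increased nuclear translocation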; also: potency is read from the fitted curve at half-maximal effect). The following applies: U2OS GR-GFP nuclear translocation, laser cytometry, 2 h.
Test [7] shares this target. Briefly: GR-EFC Redistribution (AID 451; calls by dose curve; also: potency is read from the fitted curve at half-maximal effect). The following applies: CHO-K1 GR-EFC translocation, beta-gal luminescence, 2 h. The method, boiled down:
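CHO-K1 cells expressing nuclear EA and GR-ED fragments of b-gal; compounds titrated up to 46 uM final, 2 h at 37 C. GR nuclear translocation read as complemented b-gal luminescence after 1 h RT detection.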

Glucocorticoid receptor (Homo sapiens), sequence (P04150 whole entry, looked up): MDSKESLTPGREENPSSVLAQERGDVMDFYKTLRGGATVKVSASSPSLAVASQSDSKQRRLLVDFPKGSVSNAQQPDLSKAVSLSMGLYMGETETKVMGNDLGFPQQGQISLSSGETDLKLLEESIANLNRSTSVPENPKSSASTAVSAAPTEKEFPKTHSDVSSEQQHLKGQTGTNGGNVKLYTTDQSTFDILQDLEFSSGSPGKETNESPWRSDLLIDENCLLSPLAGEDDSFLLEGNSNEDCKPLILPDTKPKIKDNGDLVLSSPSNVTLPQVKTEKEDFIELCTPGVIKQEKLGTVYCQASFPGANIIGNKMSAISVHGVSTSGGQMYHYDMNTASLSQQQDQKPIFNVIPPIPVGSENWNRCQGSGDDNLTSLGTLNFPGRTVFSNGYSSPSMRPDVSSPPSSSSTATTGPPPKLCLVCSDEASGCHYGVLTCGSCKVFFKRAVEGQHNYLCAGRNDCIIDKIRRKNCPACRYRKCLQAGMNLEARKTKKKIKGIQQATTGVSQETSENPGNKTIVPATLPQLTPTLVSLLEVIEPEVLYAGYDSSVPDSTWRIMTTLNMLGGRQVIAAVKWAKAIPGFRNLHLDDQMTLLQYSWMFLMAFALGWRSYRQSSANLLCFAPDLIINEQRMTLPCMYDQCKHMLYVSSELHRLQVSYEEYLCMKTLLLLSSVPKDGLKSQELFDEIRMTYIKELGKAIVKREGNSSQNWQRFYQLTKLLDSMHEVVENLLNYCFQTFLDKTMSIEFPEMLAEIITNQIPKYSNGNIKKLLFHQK
Cytochrome P450 1A2 (Homo sapiens), sequence (P05177 whole entry, looked up): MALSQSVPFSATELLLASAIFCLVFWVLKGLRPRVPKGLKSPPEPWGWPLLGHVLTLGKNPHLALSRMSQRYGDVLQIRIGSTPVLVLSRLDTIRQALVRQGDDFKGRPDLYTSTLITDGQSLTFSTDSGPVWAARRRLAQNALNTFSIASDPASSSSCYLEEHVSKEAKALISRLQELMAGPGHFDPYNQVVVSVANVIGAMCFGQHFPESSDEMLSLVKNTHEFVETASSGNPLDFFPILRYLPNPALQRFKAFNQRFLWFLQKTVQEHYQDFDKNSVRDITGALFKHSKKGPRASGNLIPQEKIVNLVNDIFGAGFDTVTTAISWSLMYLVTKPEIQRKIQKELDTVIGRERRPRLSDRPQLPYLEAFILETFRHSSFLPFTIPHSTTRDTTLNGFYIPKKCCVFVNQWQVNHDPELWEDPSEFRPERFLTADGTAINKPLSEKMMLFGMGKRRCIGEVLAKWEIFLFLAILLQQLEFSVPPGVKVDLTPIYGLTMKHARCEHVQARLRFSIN

As to `CC1=C(CC(=O)O)c2cc(F)ccc2/C1=C\c1ccc(S(C)(=O)=O)cc1`, the activity change, negative = inhibition in test [1] (at 38 µM (top of the series)) was 11.6%; in test [3] (at 38 µM (top of the series)) it was 13.8%. Besides, in test [2], the Potency is 12.6 µM (active). Further, the activity, negative = inhibition in test [4] (at 38 µM (top of the series)) was -25.4%. Moreover, the Potency entry in test [5] is “inactive”.

For the compound `Nc1ccc(S(=O)(=O)NC(=O)c2ccccc2)cc1`, the activity change, negative = inhibition in test [1] (at 17.2 µM (top of the series)) is 13.8% and 7.16%; in test [3] (at 17.2 µM (top of the series)), 7.31% and -26.1%. Also, the Potency entry in test [2] and in test [5] was “inactive” in each case. Also, in test [4] (at 17.2 µM (top of the series)), the activity, negative = inhibition is -0.201% and -5.16%. Further, the Potency in test [6] and in test [7] was more than 20.6 µM in each case.

Regarding `Nc1cc(=O)[nH]c(N)n1`, the activity change, negative = inhibition in test [1] (at 38 µM (top of the series)) was -5.58%; in test [3] (at 38 µM (top of the series)) it was -0.946%. In addition, the Potency result in test [2] is “inactive”. Moreover, the activity, negative = inhibition in test [4] (at 38 µM (top of the series)) is 1.02%.

Take `c1ccc2c(CC3=NCCN3)cccc2c1`: the activity change, negative = inhibition in test [1] (at 17.2 µM (top of the series)) is 14% and 7.7%; in test [3] (at 17.2 µM (top of the series)), -19.1%. The Potency result in test [2] and in test [5] was “inactive” each time. Also, the activity, negative = inhibition in test [4] (at 17.2 µM (top of the series)) is 6.58% and 9.6%.

`CCCCN(CCCC)CCCOC(=O)c1ccc(N)cc1`: the activity change, negative = inhibition in test [1] (at 17.2 µM (top of the series)) was -6.24% and -3.31%. In addition, the Potency in test [2] is 10 µM (active); in test [6] it was more than 20.6 µM; in test [7] it was more than 20.6 µM. The activity, negative = inhibition in test [4] (at 17.2 µM (top of the series)) was -8.33% and 3.52%. Also, the Potency result in test [5] is “inactive”.

`CC(=O)c1ccc2c(c1)N(CCCN(C)C)c1ccccc1S2`: in test [1] (at 17.2 µM (top of the series)), the activity change, negative = inhibition was 24.3%. Besides, the results for the Potency in test [2], in test [6] and in test [7] were 1.58 µM (active), more than 20.6 µM and more than 20.6 µM, respectively. In addition, the activity, negative = inhibition in test [4] (at 17.2 µM (top of the series)) was -0.766%. Further, the Potency result in test [5] was “inactive”.

For the compound `CC(CN1c2ccccc2Sc2ccccc21)N(C)C` (stereo not given), in test [3] (at 17.2 µM (top of the series)), the activity change, negative = inhibition is -73.5% (active). In addition, the activity, negative = inhibition in test [4] (at 17.2 µM (top of the series)) is -1.09%.

For the compound `CN(C)CCOC(C)(c1ccccc1)c1ccccn1` (stereo not given), the activity change, negative = inhibition in test [1] (at 17.2 µM (top of the series)) was 4.21%. The activity, negative = inhibition in test [4] (at 17.2 µM (top of the series)) was 5.21%.

For the compound `CN(C)CCC=C1c2ccccc2CCc2ccccc21`, the Potency in test [2] is 15.8 µM (active); in test [6] it was > 46 µM and > 20.6 µM; in test [7], > 46 µM and > 20.6 µM. For the same compound, the activity change, negative = inhibition in test [3] (at 17.2 µM (top of the series)) is -80% (active). Besides, the activity, negative = inhibition in test [4] (at 17.2 µM (top of the series)) is -2.52% and 2.81%; in test [4] (at 38 µM (top of the series)), 28.3%. The Potency result in test [5] was “inactive”.

Take `O=c1cc(CO)occ1O`: the Potency entry in test [2] and in test [5] was “inactive” each time. Also, the Potency in test [6] and in test [7] was more than 46 µM each time.

As to `Cn1cc[nH]c1=S`, the activity change, negative = inhibition in test [1] (at 17.2 µM (top of the series)) is -7.08%; in test [3] (at 17.2 µM (top of the series)) it was -4.58%. Moreover, the activity, negative = inhibition in test [4] (at 17.2 µM (top of the series)) was -3.77%. Besides, the Potency result in test [5] was “inactive”.

For the compound `CCCc1c(OCCCCc2nn[nH]n2)ccc(C(C)=O)c1O`, the activity change, negative = inhibition in test [1] (at 17.2 µM (top of the series)) was -20.5%. In addition, in test [4] (at 17.2 µM (top of the series)), the activity, negative = inhibition was -12.8%. Besides, in test [6], the Potency was more than 20.6 µM.
